Where “and” joins values, the source holds several entries; their conditions need not be identical. Equal values may be shown once. The campaign covered roughly 5,500 compounds. About 2,000 (36%) were called active. Inconclusive results (about 18%) are left out. Rule as the data show it: active = normalized growth mostly below about 0.91 (no sharp cut-off); inconclusive = no clear call, values can overlap the other calls; inactive = mostly above about 0.92. The list shows a part of the results.
Assay: chemical genetic growth profiling, strain panel (AID 1159580);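 also: tested at 20 µM; growth read once vehicle control cultures reached saturation at 30 °C; 1 = growth at the plate median or of vehicle wells; lower values mean less growth of the strain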
Conditions: S. cerevisiae deletion strains, growth OD

Measured: normalized growth

CC(=O)O[C@H]1C[C@@]2(C)[C@@H](C[C@@H](O)C3[C@]2(C)CC[C@H]2[C@H](C)[C@H](O)CC[C@]32C)/C1=C(/CCC=C(C)C)C(=O)O (stereo partly drawn)
inactive: locus YAL013W, strain DEP1, stronger effect = lower value 1.02 | locus YAL021C, strain ccr4, stronger effect = lower value 1.02 | locus YAL026C, strain drs2, stronger effect = lower value 1.01 | locus YAL030W, strain snc1, stronger effect = lower value 1.03 | locus YBL061C, strain skt5, stronger effect = lower value 1.04 | locus YBR009C, strain hhf1, stronger effect = lower value 1.02 | locus YBR021W, strain FUR4, stronger effect = lower value 1.04 | locus YBR023C, strain chs3, stronger effect = lower value 1.04 | locus YBR171W, strain sec66, stronger effect = lower value 1.01 | locus YBR229C, strain ROT2, stronger effect = lower value 1.01 | locus YBR231C, strain swc5, stronger effect = lower value 0.988 | locus YBR279W, strain paf1, stronger effect = lower value 1.03 | locus YCL011C, strain gbp2, stronger effect = lower value 1.01 | locus YCL016C, strain dcc1, stronger effect = lower value 1.05 | locus YCL029C, strain bik1, stronger effect = lower value 1.03 | locus YCL061C, strain MRC1, stronger effect = lower value 1.02 | locus YCL069W, strain vba3, stronger effect = lower value 1.01 | locus YCR088W, strain abp1, stronger effect = lower value 1.01 | locus YDL005C, strain med2, stronger effect = lower value 1.04 | locus YDL035C, strain GPR1, stronger effect = lower value 0.989 | locus YDL040C, strain nat1, stronger effect = lower value 1.02 | locus YDL074C, strain BRE1, stronger effect = lower value 1.03 | locus YDL101C, strain DUN1, stronger effect = lower value 1.01 | locus YDL134C, strain PPH21, stronger effect = lower value 1 | locus YDL185W, strain tfp1, stronger effect = lower value 1.01 | locus YDL192W, strain arf1, stronger effect = lower value 1.03 | locus YDR001C, strain nth1, stronger effect = lower value 1 | locus YDR069C, strain doa4, stronger effect = lower value 1.03 | locus YDR101C, strain arx1, stronger effect = lower value 1.02 | locus YDR137W, strain rgp1, stronger effect = lower value 1 | locus YDR150W, strain NUM1, stronger effect = lower value 1.02 | locus YDR159W, strain sac3, stronger effect = lower value 0.989 | locus YDR162C, strain NBP2, stronger effect = lower value 1 | locus YDR195W, strain ref2 1.03 | locus YDR297W, strain sur2, stronger effect = lower value 1.02 | locus YDR318W, strain mcm21, stronger effect = lower value 1.03 | locus YDR334W, strain swr1, stronger effect = lower value 1.02 | locus YDR335W, strain msn5, stronger effect = lower value 1.04 | locus YDR388W, stronger effect = lower value 1.04 | locus YDR392W, strain spt3, stronger effect = lower value 0.998 | locus YDR502C, strain sam2, stronger effect = lower value 1.04 | locus YEL003W, strain gim4, stronger effect = lower value 0.998 | locus YEL037C, strain rad23, stronger effect = lower value 1 | locus YEL061C, strain CIN8 (second series), stronger effect = lower value 1.01 | locus YEL061C, strain CIN8, stronger effect = lower value 1.01 | locus YER015W, strain faa2, stronger effect = lower value 1.03 | locus YER016W, strain bim1, stronger effect = lower value 1.01 | locus YER110C, stronger effect = lower value 1.02 | locus YER111C, strain swi4, stronger effect = lower value 1.03 | locus YER155C, strain BEM2 (second series), stronger effect = lower value 1.01 | locus YER155C, strain BEM2, stronger effect = lower value 1.01 | locus YER167W, strain BCK2, stronger effect = lower value 1.02 | locus YFR010W, strain ubp6, stronger effect = lower value 1.02 | locus YGL078C, strain dbp3, stronger effect = lower value 1.04 | locus YGL086W, strain mad1, stronger effect = lower value 1.01 | locus YGL167C, strain pmr1, stronger effect = lower value 1.02 | locus YGL173C, strain kem1, stronger effect = lower value 1.01 | locus YGL227W, strain vid30, stronger effect = lower value 1.01 | locus YGL240W, strain doc1, stronger effect = lower value 1.01 | locus YGL248W, strain PDE1, stronger effect = lower value 1.01 | locus YGL253W, strain hxk2, stronger effect = lower value 1.01 | locus YGR078C, strain PAC10, stronger effect = lower value 1.02 | locus YGR135W, strain pre9, stronger effect = lower value 1.06 | locus YGR229C, strain SMI1, stronger effect = lower value 1.02 | locus YGR252W, strain gcn5, stronger effect = lower value 1.02 | locus YHR013C, strain ard1, stronger effect = lower value 1.08 | locus YHR027C, strain rpn1, stronger effect = lower value 1.03 | locus YHR030C, strain SLT2, stronger effect = lower value 1.02 and 0.951 | locus YHR079C, strain IRE1 (second series), stronger effect = lower value 1.01 | locus YHR079C, strain IRE1, stronger effect = lower value 0.959 | locus YHR094C, strain hxt1, stronger effect = lower value 1.03 | locus YHR129C, strain ARP1, stronger effect = lower value 1.01 | locus YHR142W, strain chs7, stronger effect = lower value 1.04 | locus YHR200W, strain rpn10, stronger effect = lower value 1.05 | locus YIL066C, strain RNR3, stronger effect = lower value 1.01 | locus YIL073C, strain SPO22, stronger effect = lower value 1.03 | locus YIL125W, strain kgd1, stronger effect = lower value 1.03 | locus YIR030C, strain dcg1, stronger effect = lower value 1.04 | locus YJL092W, strain hpr5, stronger effect = lower value 1.01 | locus YJL095W, strain BCK1 (second series), stronger effect = lower value 1.03 | locus YJL095W, strain BCK1, stronger effect = lower value 1.03 and 0.977 | locus YJL115W, strain asf1, stronger effect = lower value 1.03 | locus YJL129C, strain trk1, stronger effect = lower value 1.03 | locus YJL134W, strain LCB3, stronger effect = lower value 1.01 | locus YJL154C, strain vps35, stronger effect = lower value 0.993 | locus YJL164C, strain tpk1, stronger effect = lower value 1.06 | locus YJL166W, strain qcr8, stronger effect = lower value 1.08 | locus YJL168C, strain set2, stronger effect = lower value 1.02

Source: PubChem BioAssay AID1159580 (chemical genetic matrix, 2015)
